Screening data from PubChem BioAssay.
ABHD5 PLIN5 PPI: ABHD5-PLIN5 interaction inhibitors, primary screen, cell lysate, split luciferase complementation, luminescence. inhibition, % at 4 µM. AID 602281, 2012. 0.78% of 360,000 active. Split G. princeps luciferase complementation, 4 h;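 active means inhibition above the mean inhibition across every tested compound plus 3 SD, cut at about 22% in these data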;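 further: 0% = DMSO only wells and the 100% control is not disclosed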
Target sequence (Q00G26 whole entry, looked up): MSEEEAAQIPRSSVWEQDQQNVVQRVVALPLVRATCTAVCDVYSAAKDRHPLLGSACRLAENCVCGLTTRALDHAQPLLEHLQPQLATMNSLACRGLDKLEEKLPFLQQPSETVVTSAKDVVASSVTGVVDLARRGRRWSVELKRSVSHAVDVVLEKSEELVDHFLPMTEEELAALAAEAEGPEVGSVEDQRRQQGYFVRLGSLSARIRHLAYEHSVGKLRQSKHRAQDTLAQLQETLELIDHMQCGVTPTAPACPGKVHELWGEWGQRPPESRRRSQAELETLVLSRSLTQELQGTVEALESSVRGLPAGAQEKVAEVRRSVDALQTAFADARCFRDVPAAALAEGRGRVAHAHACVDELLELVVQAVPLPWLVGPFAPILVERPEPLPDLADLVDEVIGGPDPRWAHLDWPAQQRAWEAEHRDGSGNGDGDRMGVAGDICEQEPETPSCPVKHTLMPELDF
Target sequence (Q8WTS1 whole entry, looked up): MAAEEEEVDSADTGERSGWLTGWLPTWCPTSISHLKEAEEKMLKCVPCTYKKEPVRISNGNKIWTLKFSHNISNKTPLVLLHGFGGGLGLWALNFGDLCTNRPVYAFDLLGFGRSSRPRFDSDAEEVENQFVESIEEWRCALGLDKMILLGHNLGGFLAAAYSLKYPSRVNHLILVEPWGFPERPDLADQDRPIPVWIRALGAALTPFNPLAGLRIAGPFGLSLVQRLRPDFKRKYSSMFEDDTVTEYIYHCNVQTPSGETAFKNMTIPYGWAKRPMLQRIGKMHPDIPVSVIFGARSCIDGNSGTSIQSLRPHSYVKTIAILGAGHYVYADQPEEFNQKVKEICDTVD
PAX8 reporter: inhibitors of PAX8-driven TPO luciferase reporter, primary screen, RMG-I cells, single concentration; SteadyGlo, 24 h; inhibition, % at 12.6 µM; 1.2% of 360,000 active; AID 652154, 2013;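 active means mean replicate inhibition at least 60% with every replicate also reaching 60%; inconclusive means only one of the two criteria is met; inactive means mean below 60% and not all replicates reaching 60%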;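 further: luciferase light reporting Pax8 driven TPO promoter activity; plate controls were median of neutral control wells for no effect and mitoxantrone controls for full effect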
Shn3 3UTR inh: reduction of Shn3 3'UTR firefly luciferase signal, primary screen, Schnurri-3 inhibitor project, cell-based, Clone20 osteoblasts, set 2 | 0.52% of 360,000 active | Clone20 osteoblast Shn3 3'UTR firefly luciferase, 24 h | inhibition, % at 12.5 µM | AID 588674, 2011;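 active means mean inhibition of at least 75% with every replicate also reaching 75%; inconclusive means mean inhibition at least 75% but some replicate below; inactive means mean inhibition below 75%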;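 further: 0% = median of neutral control wells and 100% = pilot-screen positive control compound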
MITF TRPM1 inh: inhibitors of MITF-dependent TRPM1 promoter reporter, primary screen, cell-based, SK-MEL-5, single point, luciferase; SK-MEL-5 TRPM1 promoter luciferase, 24 h; inhibition, % at 12.5 µM; 0.83% of 330,000 active; AID 488899, 2010;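 active means mean inhibition across replicates of 60% or more, whatever share of single replicates reaches that level; inconclusive means some that reach 60%, reason not given; inactive means mean inhibition across replicates below 60%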
EWS-Fli inh: EWS/Fli-driven NR0B1 reporter inhibitors, primary screen, A673 cells, NR0B1 luciferase, luminescence, MLPCN library. inhibition, % at 12.6 µM. 0.67% of 350,000 active. viability-normalised. AID 651661, 2012;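 active means mean inhibition of at least 50% after viability correction, with every replicate also passing that limit; inconclusive means mean reaches 50% but only one of two replicates passes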;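 further: firefly luciferase signal divided by Alamar Blue viability fluorescence both relative to DMSO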
Peg3 promoter: Peg3 promoter-driven luciferase inhibitors, primary screen, cell-based, HeLa, luciferase luminescence | HeLa PEG-Prom luciferase reporter, overnight | inhibition, % at 20 µM | 1.7% of 360,000 active;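 active means inhibition of at least 50% at 20 µM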
ABHD5 PLIN5 conf: ABHD5-PLIN5 interaction inhibitors, confirmation, biochemical, luminescence; shares compounds with ABHD5 PLIN5 PPI; inhibition, % at 4 µM; 67% of 2,200 active; AID 651612, 2012; in the data active means inhibition above about 23%;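 further: 0% = DMSO vehicle wells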
HNF4 split-luc: HNF4 dimerization inhibitors, counter-screen for ABHD5-PLIN5 interaction inhibitor project, biochemical, split-luciferase complementation, luminescence. shares compounds with ABHD5 PLIN5 PPI. inhibition, % at 4 µM. 77% of 2,200 active. AID 651674, 2012;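 active means mean inhibition across replicate wells exceeding the computed hit threshold, cut at about 13% in these data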;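 further: light from luciferase halves that rejoin when HNF4 fusion proteins dimerize; 0% = DMSO only wells and the 100% control is not given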
Active calls of the source: *; ? = inconclusive; . = no result given. The list is not random: actives were taken first. Their share in the collection is about 3%.

SMILES	ABHD5 PLIN5 PPI	PAX8 reporter	Shn3 3UTR inh	MITF TRPM1 inh	EWS-Fli inh	Peg3 promoter	ABHD5 PLIN5 conf	HNF4 split-luc
COc1ccc(-c2ccc3n(c2=O)C[C@@H]2[C@@H](CO)[C@H](C(=O)NCC4CC4)[C@H]3N2S(C)(=O)=O)cc1	.	-1	.	.	-4	.	.	.
O=C1NC(=Nc2ccccc2)S/C1=C\C=C\c1ccco1	25*	11	-27	-17	2	-162	36*	55*
CCOC(=O)N1C/C(=C\c2ccccc2)C(=O)/C(=C/c2ccccc2)C1	69*	10	80	104*	46	112*	103*	108*
C[C@@H]1CN([C@@H](C)CO)C(=O)Cc2cc(NC(=O)Cc3ccccc3)ccc2O[C@H]1CN(C)S(=O)(=O)c1ccccc1	.	-5	.	.	-1	.	.	.
CN1C(=O)c2cc(NC(=O)Cc3ccccc3)ccc2OC[C@@H]2O[C@@H](CC(=O)O)CC[C@@H]21	.	-9	.	.	4	.	.	.
C#CCOCCOCCOCCNc1nc(N2CCN(C(=O)CCCCCCCCCCNC(=O)[C@H](CCC(=O)O)n3cc(CCCCCN)nn3)CC2)nc(N2CCN(C(=O)CCCCCCCCCCNC(=O)[C@@H]([C@H](C)O)n3cc(C)nn3)CC2)n1	27*	.	14	8	.	-14	7	1
O=c1[nH][nH]c2c1[C@H](c1ccc(Cl)cc1)O[C@H](C1CC1)C2	23*	-8	.	.	-24	.	38*	25*
Cc1cccn2c(=O)c3cc(C#N)c(=NC(=O)c4cccs4)n(CC(C)C)c3nc12	-5	32	9	1	3	30	.	.
O=C(Nc1ccccc1F)N[C@@H]1CC[C@@H](CC(=O)N2CCCCC2)O[C@@H]1CO	.	11	.	.	1	.	.	.
COc1ccc(/C=C2\CCc3ccccc3C2=O)cc1OC	-1	.	-36	-34	.	-153	.	.
Cc1ccc(/C=C/C(=O)NCc2ccc(S(N)(=O)=O)cc2)o1	47*	5	-9	11	5	1	46*	57*
COc1ccc(C2=CC(=O)N(Nc3ccccc3)C2=O)cc1	88*	3	12	.	33	40	86*	88*
COCOc1cc(O)c(C(=O)/C=C/c2ccccc2)c(OCOC)c1	41*	.	-2	28	8	95*	69*	63*
Cc1ccc(O)c(CNCCNCc2cc(C)ccc2O)c1	3	49	25	-4	29	29	.	.
O=C(CN1C(=O)/C(=C\c2cccc(Br)c2)Oc2ccccc21)NCCCN1CCOCC1	29*	-28	-18	-29	-14	46	17	5
C[C@H]1CN([C@@H](C)CO)C(=O)c2cc(/C=C/c3ccccc3)cnc2O[C@@H]1CN(C)C(=O)C1CC1	.	.	.	.	-12	.	.	.
COC1=CC(=O)C(C2CC(=O)c3c(O)cc(O)cc3O2)=CC1=O (stereo not given)	29*	-6	-8	-16	3	-49	82*	93*
Cc1ccc(/C=C/C(=O)NCC2COc3ccccc3O2)o1 (stereo not given)	24*	-18	0	-13	-1	-1	49*	63*
CC1(C(=O)Nc2cccc3cccnc23)CCN1Cc1ccc(-c2ccccc2)o1 (stereo not given)	61*	.	12	.	-5	15	47*	73*
N#C/C(=C/c1ccc(N2CCOCC2)o1)c1ccc(Cl)cc1	60*	.	91*	-94	.	-209	52*	106*
C=CCn1c(SCC(=O)NCC2CCCO2)nc2scc(-c3ccc(OC)cc3)c2c1=O (stereo not given)	-2	.	13	10	.	22	.	.
Cc1ccc(/C=N/N2CCN(C3c4ccccc4-c4ccccc43)CC2)o1	26*	2	-33	-8	8	17	8	13*
C[C@@H]1CN([C@@H](C)CO)C(=O)c2cc(NC(=O)CCCN(C)C)ccc2O[C@@H]1CN(C)Cc1ccc(C(=O)O)cc1	.	-4	.	.	.	.	.	.
O=C(c1ccco1)N1CCN(S(=O)(=O)c2ccc(Oc3ccccc3)cc2)CC1	50*	.	21	5	12	27	8	18*
CN(C)C(=O)c1cccc(-c2ccc3c(c2)[C@@H]2[C@@H](CCN2C(=O)Cc2ccccn2)[C@H](CO)N3C)c1	.	1	.	.	11	.	.	.
SMILES	ABHD5 PLIN5 PPI	PAX8 reporter	Shn3 3UTR inh	MITF TRPM1 inh	EWS-Fli inh	Peg3 promoter	ABHD5 PLIN5 conf	HNF4 split-luc
CC1(C)CC(=O)C2=C(C1)OC1=C(C(=O)CC(C)(C)C1)C2c1ccc(O)cc1O	87*	.	94*	101*	.	108*	102*	108*
C[C@@H]1CN([C@H](C)CO)C(=O)c2cc(NC(=O)C3CCCCC3)ccc2O[C@@H]1CN(C)C(=O)Nc1ccc(C(F)(F)F)cc1	.	43	.	.	-22	.	.	.
Cc1ccc(S(=O)(=O)N(C)C[C@H]2Oc3ccc(NC(=O)Nc4ccc5c(c4)OCO5)cc3CC(=O)N([C@@H](C)CO)C[C@@H]2C)cc1	.	-4	.	.	5	.	.	.
CC1CCC/C=C/C(=O)c2c(O)cc(O)cc2CC(=O)O1 (stereo not given)	32*	.	87*	92*	45	106*	54*	70*
O=C(/C=C/c1ccccc1O)c1ccco1	61*	-9	-10	-5	-22	10	83*	78*
C[C@@H]1CCCCO[C@H](CN(C)S(C)(=O)=O)[C@H](C)CN([C@@H](C)CO)C(=O)c2cc(N(C)C)ccc2O1	.	-9	.	.	2	.	.	.
CCN1CCN(c2cc(N3CCc4ccccc4C3)c(F)cc2[N+](=O)[O-])CC1	26*	21	34	13	.	37	15	3
Cc1ccc(-c2cc(C(=O)NCc3ccco3)c3ccccc3n2)o1	44*	.	-30	-9	.	4	16	30*
O=[N+]([O-])c1c(Nc2cccc(O)c2)cc(Cl)c2nonc12	52*	112*	?	77*	59*	103*	71*	95*
C[C@@H]1CN([C@@H](C)CO)C(=O)Cc2cc(NC(=O)C3CC3)ccc2O[C@H]1CN(C)CC1CCCCC1	.	.	.	.	-6	.	.	.
COCC(=O)N(C)C[C@@H]1Oc2cc(-c3cccnc3)ccc2S(=O)(=O)N([C@H](C)CO)C[C@H]1C	.	.	.	.	-24	.	.	.
CNC[C@@H]1Oc2ncc(-c3cccc(C(=O)N(C)C)c3)cc2C(=O)N([C@H](C)CO)C[C@@H]1C	.	-5	.	.	3	.	.	.
Cc1[nH]nc(-c2cccnc2)c1N=NN(C)C	62*	71*	-5	72*	55*	71*	73*	79*
O=C1CC(c2ccc(Cl)cc2)Oc2ccc(Cl)cc21 (stereo not given)	23*	2	-31	-29	-24	-8	62*	33*
Cc1ccc(S(=O)(=O)N2C[C@H]3O[C@H](CNS(=O)(=O)c4ccccc4C)CC[C@H]32)cc1	.	.	.	.	1	.	.	.
C[C@@H]1CN([C@@H](C)CO)C(=O)c2cc(NC(=O)CCN3CCOCC3)ccc2O[C@@H]1CN(C)Cc1ccncc1	.	-9	.	.	.	.	.	.
